The values that follow come from PubChem BioAssay (Tox21).

SMILES strings stand for the structures. Where “and” joins values, the source holds several entries; their conditions need not be identical. Equal values may be shown once. Calls of active or inactive are those of the source. Unless noted, calls follow the shape of the dose curve; as a rule, active = well fitted curve in the direction sought with a large enough effect in the repeat runs; inconclusive = weak or mixed curves; inactive = no such curve, though single readings can be large; an effect the other way counts as inactive or inconclusive.

The nature of assay [1]: qHTS assay to identify small molecule antagonists of the glucocorticoid receptor (GR) signaling pathway - cell viability counter screen (AID 720693; also: nearly all actives have a fitted effect of over 55% in size). (In qHTS, concentration-response curves come from the screen itself.)
The nature of assay [2]: qHTS assay for identifying genotoxic compounds that show differential cytotoxicity against isogenic chicken DT40 cell lines with known DNA damage response pathways - wild type cell line (AID 743012). Also: nearly all actives have a fitted effect of over 60% in size. Also: potency is read from the fitted curve at half-maximal effect. An outline of the steps:
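Quantitative HTS on parental DT40 cells: 40 h compound treatment at 37 C/5% CO2, with viability then determined by CellTiter-Glo luminescence. Values serve as the DNA repair-proficient reference for differential cytotoxicity.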

A short description of assay [3]: qHTS assay for identifying genotoxic compounds that show differential cytotoxicity against isogenic chicken DT40 cell lines with known DNA damage response pathways - Rev3 mutant cell line (AID 743014). Also: nearly all actives have a fitted effect of over 55% in size. Also: potency is read from the fitted curve at half-maximal effect.
A short description of assay [4]: qHTS assay for identifying genotoxic compounds that show differential cytotoxicity against isogenic chicken DT40 cell lines with known DNA damage response pathways - Rad54/Ku70 mutant cell line (AID 743015). Also: nearly all actives have a fitted effect of over 60% in size. Also: potency is read from the fitted curve at half-maximal effect.
The nature of assay [5]: qHTS assay to identify small molecule antagonists of the androgen receptor (AR) signaling pathway using the MDA cell line - cell viability counter screen (AID 743041; also: nearly all actives have a fitted effect of over 45% in size; also: potency is read from the fitted curve at half-maximal effect). An outline of the steps:
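MDA-kb2 AR-luc human breast carcinoma cells (MMTV-luciferase, AR/GR responsive) were treated with compounds plus R1881 agonist for 16 h at 37 °C. Viability was read as CellTiter-Fluor fluorescence in the same wells as the reporter assay.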

Assay [6] is described as follows: qHTS assay to identify small molecule antagonists of the thyroid receptor (TR) signaling pathway - cell viability counter screen (AID 743064). Also: nearly all actives have a fitted effect of over 50% in size. Also: potency is read from the fitted curve at half-maximal effect. An outline of the steps:
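GH3.TRE-Luc rat pituitary cells carrying a TRE-luciferase reporter were treated with compound plus 1 nM T3 (final) for 23.5 h at 37 °C. Viability was then read in the same wells by CellTiter-Fluor fluorescence after a further 30 min.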

The test system of assay [7] is thyroid hormone receptor (rat, GH3 cells). Description: qHTS assay to identify small molecule agonists of the thyroid receptor (TR) signaling pathway (AID 743066; calls by dose curve).
The nature of assay [8]: qHTS assay to identify small molecule antagonists of the estrogen receptor alpha (ER-alpha) signaling pathway - cell viability counter screen (AID 743074; calls by dose curve; also: nearly all actives have a fitted effect of over 45% in size).
Assay [9] can be described thus: qHTS assay to identify small molecule antagonists of the estrogen receptor alpha (ER-alpha) signaling pathway using the BG1 cell line - cell viability counter screen (AID 743081).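 Also: compound given together with 17beta-estradiol as the ER stimulus; nearly all actives have a fitted effect of over 45% in size.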 Also: potency is read from the fitted curve at half-maximal effect.
The target of assay [10] is Aromatase (Homo sapiens) (UniProt P11511). Put plainly: qHTS assay to identify aromatase inhibitors (AID 743083). Also: nearly all actives have a fitted effect of over 55% in size. Also: potency is read from the fitted curve at half-maximal effect.
A short description of assay [11]: qHTS assay to identify small molecule antagonists of the thyroid receptor (TR) signaling pathway (AID 743065). Also: nearly all actives have a fitted effect of over 55% in size. Also: potency is read from the fitted curve at half-maximal effect. In a few lines: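 GH3.TRE-Luc rat pituitary cells carrying two TR response elements driving luciferase were plated for 4 h, given compound plus 1 nM T3 (final), and incubated 23.5 h at 37 C. ONE-Glo luminescence measured reporter inhibition; CellTiter-Fluor fluorescence tracked cytotoxicity.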

The target in assay [12] is Estrogen receptor (Homo sapiens) (UniProt P03372). Description: qHTS assay to identify small molecule agonists of the estrogen receptor alpha (ER-alpha) signaling pathway (AID 743075; calls by dose curve).
Assay [13] shares this target. Description: qHTS assay to identify small molecule agonists of the estrogen receptor alpha (ER-alpha) signaling pathway using the BG1 cell line (AID 743079). Also: nearly all actives have a fitted effect of over 20% in size.
Assay [14] can be described thus: qHTS assay to identify small molecule antagonists of the estrogen receptor alpha (ER-alpha) signaling pathway using the BG1 cell line (AID 743080; calls by dose curve;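 also: BG1 cells stimulated with 17beta-estradiol alongside compound; series mostly up to about 70 µM; nearly all actives have a fitted effect of over 25% in size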). An outline of the steps:
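BG1-Luc-4E2 cells (endogenous full-length ER-alpha, stable 4×ERE-luciferase) were starved 5 days in phenol-red-free medium with 10% charcoal-stripped FBS, plated 24 h, then given compound plus 17beta-estradiol for 21.5 h at 37 C; ONE-Glo luminescence read after 30 min.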

The target in assay [15] is Estrogen receptor (Homo sapiens) (UniProt P03372). Put plainly: qHTS assay to identify small molecule antagonists of the estrogen receptor alpha (ER-alpha) signaling pathway (AID 743069; active = well fitted curve in the direction sought with a large enough effect in the signal ratio in the repeat runs, not every such curve was filed as active; inconclusive = weak or mixed curves, or effect the other way; inactive = no such curve, though single readings can be large or run the other way; the % refers to the signal ratio; also: potency is read from the fitted curve at half-maximal effect). An outline of the steps:
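HEK293 cells stably carrying an ER-alpha-UAS-bla beta-lactamase reporter were pre-cultured overnight in 2% charcoal-stripped FBS medium. Test compounds in DMSO were added together with 17beta-estradiol for 18 hr at 37C. Read-out was fluorescence after 2 hr with LiveBLAzer B/G FRET substrate at room temperature.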

The nature of assay [16]: qHTS assay to identify small molecule antagonists of the androgen receptor (AR) signaling pathway - cell viability counter screen (AID 743033; also: nearly all actives have a fitted effect of over 45% in size).

Chain of Aromatase (Homo sapiens) (P11511 whole entry, looked up): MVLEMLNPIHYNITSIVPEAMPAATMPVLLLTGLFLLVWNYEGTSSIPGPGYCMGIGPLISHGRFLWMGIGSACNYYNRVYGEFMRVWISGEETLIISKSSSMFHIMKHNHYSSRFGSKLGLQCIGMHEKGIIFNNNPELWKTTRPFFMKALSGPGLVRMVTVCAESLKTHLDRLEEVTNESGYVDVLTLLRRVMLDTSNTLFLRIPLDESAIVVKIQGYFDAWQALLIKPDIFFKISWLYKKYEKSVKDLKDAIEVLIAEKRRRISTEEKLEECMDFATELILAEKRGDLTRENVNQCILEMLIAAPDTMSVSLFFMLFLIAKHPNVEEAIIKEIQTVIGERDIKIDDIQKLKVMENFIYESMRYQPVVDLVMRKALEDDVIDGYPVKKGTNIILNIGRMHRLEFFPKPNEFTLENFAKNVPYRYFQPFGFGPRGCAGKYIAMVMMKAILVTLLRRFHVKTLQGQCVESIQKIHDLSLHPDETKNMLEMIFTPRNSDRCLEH
Chain of Estrogen receptor (Homo sapiens) (P03372 whole entry, looked up): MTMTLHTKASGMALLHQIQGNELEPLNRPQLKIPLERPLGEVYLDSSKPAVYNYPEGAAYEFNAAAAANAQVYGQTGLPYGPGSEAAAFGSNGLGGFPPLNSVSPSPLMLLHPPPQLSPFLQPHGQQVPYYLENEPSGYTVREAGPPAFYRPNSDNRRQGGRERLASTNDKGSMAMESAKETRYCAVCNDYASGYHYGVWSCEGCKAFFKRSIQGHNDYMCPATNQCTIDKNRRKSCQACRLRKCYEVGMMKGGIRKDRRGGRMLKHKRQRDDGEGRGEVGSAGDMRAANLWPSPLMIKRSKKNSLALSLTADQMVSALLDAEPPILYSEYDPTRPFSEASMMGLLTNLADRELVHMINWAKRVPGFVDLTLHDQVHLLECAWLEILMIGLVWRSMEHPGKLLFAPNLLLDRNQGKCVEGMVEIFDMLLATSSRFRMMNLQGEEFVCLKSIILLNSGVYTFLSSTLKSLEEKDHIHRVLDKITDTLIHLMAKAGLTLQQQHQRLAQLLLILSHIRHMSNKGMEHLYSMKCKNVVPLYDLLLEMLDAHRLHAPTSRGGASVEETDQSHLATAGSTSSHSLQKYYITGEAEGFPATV

`COc1ccc(C)cc1[N+](=O)[O-]`: the Potency result in assay [1], in assay [2], in assay [3], in [4], in assay [5] and in assay [6] was “inactive” throughout. The Potency result in assay [7], in assay [8], in assay [9] and in assay [10] was “inactive” each time.
For `CCCCc1nc2cccnc2n1Cc1ccc(-c2ccccc2-c2nnn[nH]2)cc1`, the Potency entry in assay [1], in assay [2], in assay [3], in [4], in [5] and in [11] was “inactive” throughout. Besides, the Potency entry in assay [7], in assay [12], in assay [13], in assay [14], in assay [9] and in [10] was “inactive” each time. In addition, in [6], the Potency was 54.5 µM (active).
As to `O=C(O)c1ccc(-n2nc(-c3ccccc3O)nc2-c2ccccc2O)cc1`, the Potency entry in assay [1], in assay [5], in [8], in assay [12] and in assay [9] was “inactive” each time. Further, the Potency in [2] is 13.3 µM (active); in assay [3], 18.8 µM (active); in assay [4] it was 18.8 µM (active); in [15], 16.9 µM [inconclusive] (active).
On to `OCc1cc(C(O)CNCCCCCCOCCCCc2ccccc2)ccc1O` (stereo unspecified), for which the Potency entry in assay [1], in assay [15], in assay [8] and in [12] was “inactive” in each case. Also, the Potency in [2] was 3.35 µM (active) and 2.37 µM (active); in assay [3], 5.96 µM (active) and 4.73 µM (active); in assay [4], 5.31 µM (active) and 3.35 µM (active); in [6], 7.5 µM (active) and 11.9 µM (active); in [11], 10.6 µM (active) and 8.41 µM (active); in assay [9] it was 23.7 µM (active). Besides, the Potency in assay [10] was 26.6 µM (active).
As to `CCCCCCCCCCCc1ccccc1`, the Potency result in assay [1], in assay [2], in [16], in [5], in [6] and in assay [11] was “inactive” in each case. Moreover, the Potency entry in assay [7], in [12], in [13], in assay [14], in assay [9] and in assay [10] was “inactive” throughout. Also, the Potency in assay [3] is 60.3 µM (active).
With `CC(CC=O)c1ccccc1` (stereo unspecified), the Potency result in assay [1], in assay [2], in [3], in [4], in assay [5] and in assay [6] was “inactive” each time. In addition, the Potency entry in assay [7], in [15], in assay [8], in assay [12], in assay [13] and in assay [14] was “inactive” throughout. The Potency entry in [9] and in [10] was “inactive” in each case.
Consider `Cc1cccc(C)c1NC(=O)CN(CC(=O)O)CC(=O)O`, for which the Potency result in [1], in assay [2], in assay [3], in assay [16], in assay [5] and in [11] was “inactive” in each case. Besides, the Potency entry in [7], in assay [8], in assay [9] and in assay [10] was “inactive” throughout.
`O=C1c2ccccc2S(=O)(=O)N1CCCCN1CCN(c2ncccn2)CC1`: the Potency entry in [1], in [2], in assay [3], in [4], in assay [6] and in assay [11] was “inactive” each time. Also, the Potency result in assay [7], in assay [15], in assay [8], in [12], in [13] and in [14] was “inactive” in each case. The Potency entry in assay [9] and in assay [10] was “inactive” throughout.
As to `CC[N+]1(CC)CCC(=C(c2ccccc2)c2ccccc2)C1C` (stereo unspecified), the Potency entry in [1] and in assay [10] was “inactive” each time. Further, the Potency in assay [2] is 8.41 µM (active); in assay [3], 16.8 µM (active); in [4] it was 13.3 µM (active).
Take `CCOC(=O)C1=C[C@]2(CC)CCCN3CCc4c(n1c1ccccc41)[C@@H]32`: the Potency result in assay [1], in assay [5], in assay [8], in assay [12], in assay [13] and in [14] was “inactive” throughout. For the same molecule, the Potency entry in assay [9] and in [10] was “inactive” each time. Also, the Potency was 10.6 µM (active) and 6.68 µM (active) in assay [2]; 10.6 µM (active) and 9.44 µM (active) in [3]; 16.8 µM (active) and 10.6 µM (active) in assay [4]; 9.44 µM (active) in assay [6].
For the molecule `CCN(CC)c1ccc2c(-c3ccccc3C(=O)O)c3ccc(=[N+](CC)CC)cc-3oc2c1`, the Potency entry in assay [1], in assay [8], in assay [12] and in assay [14] was “inactive” each time. Also, the Potency was 12.2 µM (active) in assay [2]; 8.63 µM (active) in assay [3]; 8.63 µM (active) in [4]; 24.3 µM (active) in assay [5]; 5.45 µM (active) in [6]; 9.69 µM (active) in [9].
Regarding `O=C(O)C(S)C(S)C(=O)O` (stereo unspecified), the Potency result in assay [1], in [2], in assay [3], in [16], in assay [7] and in [8] was “inactive” each time. The Potency entry in [9] and in assay [10] was “inactive” each time. The Potency in assay [11] is 11.9 µM (active).
Take `CCCOC(C(=O)OC1CCN(C)CC1)(c1ccccc1)c1ccccc1`: the Potency entry in assay [1], in assay [5], in [15], in [8], in assay [12] and in [13] was “inactive” each time. Moreover, the Potency result in assay [14] and in assay [10] was “inactive” each time. Also, the Potency in assay [2] was 5.96 µM (active); in assay [3], 7.5 µM (active); in [4], 11.9 µM (active); in [6], 18.8 µM (active); in [11], 26.6 µM (active).
With `CCN(CC)CCOC(=O)C(Cc1cccc2ccccc12)CC1CCCO1` (stereo unspecified), the Potency entry in assay [1], in [3], in assay [4], in assay [16], in assay [5] and in assay [8] was “inactive” in each case. For the same molecule, the Potency entry in [9] and in assay [10] was “inactive” throughout.
With `OC(C#CCN1CCCC1)(c1ccccc1)c1ccccc1`, the Potency entry in assay [1], in assay [16], in assay [5], in assay [7], in [8] and in [10] was “inactive” each time. Also, the Potency was 23.7 µM (active) in assay [2] and 26.6 µM (active) in assay [4].
Turning to `C1CCCNCCC1`, the Potency result in assay [1], in assay [3], in [4], in assay [5], in assay [7] and in assay [8] was “inactive” in each case. In addition, the Potency entry in assay [9] and in [10] was “inactive” in each case.
`O=C(O)c1ccco1`: the Potency result in assay [1], in assay [3], in assay [4], in [16], in [5] and in [11] was “inactive” each time. The Potency result in assay [7], in assay [15], in [8], in assay [12], in [13] and in [14] was “inactive” in each case. Besides, the Potency entry in assay [9] and in [10] was “inactive” throughout.
Take `CCCCOC(=O)CCCCCCCC(=O)OCCCC`: the Potency result in assay [1], in [2], in assay [4], in [16], in [6] and in assay [11] was “inactive” in each case. Besides, the Potency entry in [7], in assay [8], in [9] and in assay [10] was “inactive” each time.
